Compound activity deposited in PubChem by National Center for Advancing Translational Sciences (NCATS).
Abeta yeast res – qHTS for compounds that reverse cellular toxicity of Amyloid beta (A-beta) peptide in yeast: Primary Screen | yeast expressing A-beta42, growth rescue, OD600, 48 h; response scale: 0% DMSO, 100% iron-clioquinol control | Potency, µM (top dose mostly 46.1 µM), most hits filed as activators | actives 0.063% (n = 410,000) | AID 1347071, 2019; further: nearly all actives have a fitted effect of over 55% in size
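Yeast A-beta toxicity model in growth medium with pinned compounds, 48 h at 30 C; growth read as absorbance at 600 nm. Normalized to FeCl3/clioquinol equimolar mix (positive) and DMSO (negative).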
aSyn yeast inh – qHTS of alpha-syn Inhibitors | Yeast expressing alpha-synuclein, growth rescue, BacTiter-Glo, 24 h | Potency, µM (series often up to 46.1 µM), inactives show top-dose growth rescue (activation), most hits filed as activators | actives 0.14% (n = 370,000); further: % of control where 0% means no effect; nearly all actives have a fitted effect of over 65% in size
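Rescue of yeast growth: cells expressing toxic alpha-synuclein, induced in galactose at OD600 0.02, incubated with compound 24 h at 30 C. ATP luminescence quantified growth; inhibitors of toxicity appear as activators.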
ClpP mod – qHTS Assay for Activators of ClpP; actives 1.9% (n = 340,000); Potency, µM (top dose mostly 57.5 µM), without a hit: at the top dose activity change, negative = active; purified B. subtilis ClpP, FRET peptide cleavage, 20 min; ATP-dependent Clp protease proteolytic subunit (Bacillus subtilis (strain 168)), P80244; active means well fitted falling curve with a large enough effect; inconclusive means small, poorly fitted or top-dose-only effect; inactive means no such curve, though single readings can be large or run the other way; further: the source files actives as falling curves though it sought activators and does not explain the sign; nearly all actives have a fitted effect of over 65% in size
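ClpP 10 microg/mL final, pH 8 Tris/KCl buffer with BSA, glycerol, Tween-20; compound pinned in; FRET-FV substrate; RT 20 min; Ex320/Em430; ΔFRET vs ADEP 5.8 microM, DMSO, no enzyme.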
Mm-Cpn inhibitor – Inhibitors of TCP-1 ring complex (TRiC) of Methanococcus maripaludis (MmCpn): qHTS. Chaperonin Mm-Cpn (Methanococcus maripaludis). purified Mm-Cpn ATPase, ADP Transcreener TR-FRET. Potency, µM (doses to about 76.9 µM), for the others: at the highest dose activity, negative = inhibition, hits mostly inhibitors. actives 0.031% (n = 330,000). AID 504842, 2011; further: on the % scale 0 is the no-effect control and ±100 the full control effect; nearly all actives have a fitted effect of over 80% in size
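TR-FRET (320 nm excitation; 590 and 665 nm emission) reports ADP made from 10 uM ATP by 25 nM enzyme; compounds were preincubated 10 min, reaction run 30 min, both at 37°C.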
FUS yeast rescue – qHTS for Suppressors of FUS Proteinopathy: Primary screen using FUS-linked yeast assay; S. cerevisiae FUS-expressing, growth rescue, OD600, 24 h; Potency, µM (top dose mostly 76.6 µM), hits mostly activators; actives 0.24% (n = 390,000);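 further: plate controls were DMSO vehicle for no effect and reference control for full effect; nearly all actives have a fitted effect of over 55% in size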
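S. cerevisiae expressing FUS from galactose induction served as the toxicity model. Growth after 24hr at 30C, read as absorbance at 600 nm, indicates suppression of toxicity; compounds dosed at several concentrations.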
TDP43 rescue – qHTS of TDP-43 Inhibitors. TDP-43 expressing yeast growth rescue, BacTiter-Glo, 24 h. AID 652104, 2013. Potency, µM (series often up to 46.1 µM), for inactives: at the top dose growth rescue (activation), most hits filed as activators. actives 1.8% (n = 410,000); further: % of control where 0% means no effect; nearly all actives have a fitted effect of over 50% in size
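In this qHTS, compounds that restore growth of yeast expressing TDP-43 appear as activators. Cells (OD600=0.02, galactose medium, raffinose-pregrown) are incubated with compound 24 hr at 30 deg C and growth is quantified by BacTiter-Glo.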
Active calls of the source: *; i = inactive; u = inconclusive; x = not tested or not shown; ! = not confirmed by another sample. In the library only some 3.6% were active in any assay of this set; here they are far more common. Unless noted, the call rests on the fitted dose curve; in most records, active means well fitted curve in the direction sought with a large enough effect; inconclusive means small, poorly fitted or top-dose-only effect, or another doubt; inactive means no such curve, though single readings can be large; an effect the other way counts as inactive or inconclusive. Potency means the concentration at half of the fitted maximal effect.

SMILES | Abeta yeast res | aSyn yeast inh | ClpP mod | Mm-Cpn inhibitor | FUS yeast rescue | TDP43 rescue
COc1ccc(-c2cc(C(F)(F)F)nc(SCC(=O)Nc3cc(C)on3)n2)cc1 | i | -1% | 4µM* | -3% | i | 10%
CN(CC(=O)O)c1ccc(/C=C2\C=Cc3ccccc32)cc1 | x | x | 1% | x | x | x
O=c1cc(CSc2n[nH]c(-c3ccncc3)n2)nc2sccn12 | i | 6% | x | 1% | i | -11%
COc1ccc(-c2coc3c(C(=O)NC4CCCCC4)cccc23)c(C)c1 | i | 2% | -20% | x | i | 19%
CC1CCN(C(=O)c2ccc3c(c2)N(Cc2ccccc2)C(=O)c2ccccc2S3(=O)=O)CC1 | i | x | 1% | x | u | 31%
COC(=O)c1cn(-c2ccc3c(c2)[C@]2(CC(=O)N(C)C2c2ccccc2)C(=O)N3CC(C)C)nn1 (some centres undefined) | x | x | x | x | i | x
CCOC(=O)CNc1c(-c2ccc(Cl)cc2)nc2cnccn12 | i | 4% | 28µM* | -6% | x | 7%
COC(=O)[C@H]1C[C@]2(C(/C=C(\C)CCC=C(C)C)S(=O)(=O)c3ccccc3)c3ccccc3N[C@H]2N1 (some centres undefined) | x | x | x | x | i | x
CC(=O)NCCNC(=O)CCCc1nnc2n(CCC(C)C)c(=O)c3sccc3n12 | i | x | -25% | x | i | 13%
O=c1oc2ccccc2cc1-c1nc2ccccc2o1 | i | 10% | 31% | -10% | i | 9%
Cc1cc(NC(=O)NC(=O)c2ccccc2NC(=O)CN(C)C)ccc1Oc1ncc(Br)cn1 | i | -1% | 1% | x | x | 16%
CSc1nnc2c(n1)c(C)nn2-c1cccc(C)c1 | i | -9% | 0% | -12% | i | 13µM*
CCOC(=O)c1cc2c(=O)n3ccccc3nc2n(CC(C)C)c1=NC(=O)COc1ccc(Cl)cc1 | i | x | 4% | x | i | 0%
O=C(Nc1ccc(Cl)cc1)OCc1ccccn1 | i | 0% | -3% | 1% | i | 25%
CC(C)c1ccc2oc(=O)cc(CN3CCN(c4ccc(F)cc4)CC3)c2c1 | i | 7% | -1% | 2% | i | 14µM*
CC(C)N1C2OC(C3OC4C(O3)N(C(C)C)S(=O)(=O)N4C(C)C)OC2N(C(C)C)S1(=O)=O (centres undefined) | i | 7.1µM* | -1% | 0% | i | u
CCCOc1ccc(-c2nc3ccccc3c(=O)o2)cc1 | i | 2% | -26% | x | i | 10%
Cc1ccc2cc(C#N)c(SCC(=O)NNC(=O)Cc3ccccc3)nc2c1 | i | -2% | 28µM* | 1% | i | -16%
CCOc1ccc(CCNC(=O)CCc2c(C)nc3c(-c4ccccc4)c(C)nn3c2C)cc1OCC | i | x | 1% | x | i | 0%
Cc1ccccc1Nc1cc(C(=O)NCCc2ccc(Cl)cc2)c2ccccc2n1 | i | x | u | x | i | 18µM*
Cc1ccc(C)c(C(=O)CN2C(=O)NC3(CCCCCCC3)C2=O)c1 | i | 8% | 2% | -3% | i | -12%
COc1ccc(NC(=O)c2cc3ccccc3o2)cc1OC | i | 2% | -1% | -1% | i | 13µM*
Cc1cccc(-n2c(=O)c3ccccc3n(Cc3ccccc3)c2=O)c1 | i | x | -18% | x | i | 22µM*
Cc1ccc(NC(=O)Cn2ncn3c(cc4ccccc43)c2=O)c(C)c1 | i | 0% | u | -7% | 32µM*! | 12%
O=C(Nc1cc(Cl)ccc1Oc1ccccc1)c1ccccc1F | i | -12% | -10% | 2% | x | -8%
SMILES | Abeta yeast res | aSyn yeast inh | ClpP mod | Mm-Cpn inhibitor | FUS yeast rescue | TDP43 rescue
COc1ccc2[nH]c(CCc3nc4c(OC)c(OC)ccc4[nH]3)nc2c1OC | x | x | 5% | x | x | x
CC(=O)NC(c1ccc(F)c(F)c1)c1nc(-c2ccc3c(c2)OCO3)cs1 (centres undefined) | i | -4% | -1% | x | i | 13%
CC(C)(C)c1ccc(-c2n[nH]c(=S)n2-c2ccccc2)cc1 | i | -5% | 8.9µM* | -12% | i | -23%
Cc1ccc(C(=O)N2CCC(C(=O)c3c(C)cc(C)cc3C)CC2)cc1 | i | 2% | 0% | 0% | u | 18µM*
Cc1nn(-c2ccc(N3CCCCC3)nn2)c(C)c1CCC(=O)Nc1ccc(F)cc1F | i | x | 0% | x | i | -13%
Cc1ccc(-n2c(C)nc3c(cnn3-c3ccccc3Cl)c2=O)cc1C | i | 0% | -4% | 0% | i | 11µM*
Cc1cc2nc(-c3ccc(SCC(=O)N4CCOCC4)nc3)[nH]c2cc1C | i | -2% | 3.2µM* | -8% | i | -6%
Cc1ccc(S(=O)(=O)c2cnc(-c3ccccc3)[nH]c2=O)cc1 | x | -10% | -3% | x | x | x
CCC(C)NCC(=O)Nc1ccc(-c2nc3cc(NC(=O)CNC(C)CC)ccc3o2)cc1 (centres undefined) | i | 3% | 13µM* | 2% | i | 6%
O=c1/c(=C/c2ccco2)sc2n1CN(c1ccccc1)CN=2 | i | -2% | 25µM* | -3% | i | -10%
COc1ccc(C2C(C#N)=C(C)NC3=C2C(=O)CC(C)(C)C3)c(OC)c1 (centres undefined) | i | 6% | u | -4% | i | 4%
CC(C)(C)c1ccc(NC(=S)NCc2cccs2)cc1 | i | -9% | 0% | 1% | i | 13µM*
COc1ccc(-c2nc(C)c(CCNC(=O)c3cccs3)s2)cc1 | i | -6% | 4% | x | i | 14µM*
Cc1ccc(-c2nc(C(=O)NCC3CCCO3)cc3c2[nH]c2ccccc23)cc1 (centres undefined) | i | u | 4% | -20% | i | 25µM*
COc1cccc(-c2ncc3ccccc3c2COC(=O)c2cccs2)c1 | i | 8% | -18% | -3% | i | 35µM*
Cc1cccc(N2CCN(C(=O)CCNS(=O)(=O)c3ccc4c(c3)CCN4C(=O)C3CC3)CC2)c1C | i | 11% | -8% | x | 28µM* | 15%
Cc1cc(C)cc(NC(=S)NCc2cccs2)c1 | i | -4% | -3% | 0% | x | 5%
Cc1cccc2sc(NC(=O)Cn3cccc3)nc12 | 11µM* | 18% | 4% | 1% | i | 7%
CCOC(=O)Nc1sc(C)c(C)c1C(=O)OCC | i | 6% | -5% | 2% | i | -14%
